High-throughput results from PubChem.
Only some compounds are listed: those with a hit (about 5.4% of all), similar ones and a draw of the others.
IMPase Li cell – cell-permeable IMPase inhibitors with lithium potentiation | CHO-M1 cells, IP1 TR-FRET (IP-One), carbachol + lithium | Potency, µM (highest dose often 59.4 µM), for inactives: top-dose activity, negative = IMPase inhibition, actives largely listed as inhibitors | 0.35% of 210,000 active;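 also: IP1 builds up when IMPase is blocked and the TR-FRET signal falls; potency is read from the fitted curve at half-maximal effect; plate controls were basal vehicle for no effect and high inhibitor control for full effect; nearly all actives have a fitted effect of over 50% in size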
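IP1 accumulation measured by competitive TR-FRET in lysed CHO-M1 cells after 30 min compound exposure at 37C, with a small lithium addition to potentiate weak responses. Hill-equation AC50 from ratio and donor-channel data.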
IMPase inh – membrane-permeable compound that blocks inositol monophosphatase | P97697 | CHO-M1 cells, IP1 accumulation, HTRF TR-FRET ratio | inhibition (IP1 accumulation), % at 46.1 µM | 120,000 tested, under 10 active | AID 901; active = well fitted curve in the direction sought with a large enough effect in the signal ratio, not every such curve was filed as active; inconclusive = small, poorly fitted or top-dose-only effect, or a change in a side signal; inactive = no such curve, though single readings can be large or run the other way; the % refers to the signal ratio;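 also: cells stimulated with carbachol in lithium chloride buffer; plate controls were DMSO basal wells for no effect and reference inhibitor wells for full effect; higher means more IMPase inhibition seen as more IP1 and lower FRET ratio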
Target sequence (P97697 whole entry, looked up): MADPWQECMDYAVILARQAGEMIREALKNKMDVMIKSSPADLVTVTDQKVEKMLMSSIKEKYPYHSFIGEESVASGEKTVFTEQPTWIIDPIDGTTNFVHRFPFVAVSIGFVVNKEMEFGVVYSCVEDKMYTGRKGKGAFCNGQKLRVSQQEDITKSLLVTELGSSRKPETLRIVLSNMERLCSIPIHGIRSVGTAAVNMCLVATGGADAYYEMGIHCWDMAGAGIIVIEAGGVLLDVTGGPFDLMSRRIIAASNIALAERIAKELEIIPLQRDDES
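The IP-One HTRF competitive assay in carbachol-stimulated CHO-M1 cells quantifies cellular IP1. Compounds spanned up to 46 uM final, and activity is expressed as AC50 from concentration-response fits of the ratio and donor data.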
ALOX12 inhib – blocks human 12-lipoxygenase activity. purified 12-hLO, xylenol orange hydroperoxide absorbance. Potency, µM (doses to about 57.1 µM), for the others: at the highest dose activity change, negative = inhibition, most hits filed as inhibitors. 0.12% of 150,000 active; also: potency is read from the fitted curve at half-maximal effect; nearly all actives have a fitted effect of over 55% in size
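150 nM 12hLO, 25 mM Hepes pH 7.0 + 0.01% Triton X-100; cpd preinc 15 min RT; 40 uM arachidonic acid, 30 min RT; Fe-XO 30 min; A573/A405 ratio as read-out.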
PNC assembly inh – perinucleolar compartment assembly inhibition; PC3M PTB-GFP, PNC prevalence imaging, 16 h; active compounds read low; activity change (PNC), negative = inhibition, % at 10 µM; 3.1% of 140,000 active; AID 2417;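 active = readout at or below -70, meaning at least 70% loss of cells showing the perinucleolar compartment, a nuclear body marking cancer cells; inconclusive = readout between -30 and a set limit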;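 also: plate controls were DMSO wells for no effect and camptothecin positive control wells for full effect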
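Read-out is percentage of cells bearing a perinucleolar compartment, from automated 20x imaging of fixed, Hoechst-stained PC3M PTB-GFP cells. Cells were seeded 4 h, then exposed 16 h to compound (23 nl of library stock) in duplicate plates.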
15-hLO-2 inh – blocks human 15-lipoxygenase 2 activity; purified 15hLO-2, xylenol orange hydroperoxide absorbance; Potency, µM (doses to about 57.1 µM), inactives show at the highest dose activity change, negative = inhibition, hits mostly inhibitors; 0.56% of 110,000 active; O15296; AID 881; also: potency is read from the fitted curve at half-maximal effect; nearly all actives have a fitted effect of over 60% in size
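Purified human 15hLO-2 (50 nM) preincubated 15 min with compound, then 45 uM arachidonic acid for 90 min at RT in 25 mM Hepes pH 7.5, 0.01% Triton X-100. Hydroperoxide detected by Fe-xylenol orange; 573/405 nm absorbance ratio.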
HPGD block – HPGD (human) dehydrogenase inhibition. purified HPGD, NADH fluorescence kinetic, PGE2 substrate. Potency, µM, for inactives: top-dose activity change, negative = inhibition, actives largely listed as inhibitors. 4.3% of 150,000 active. AID 894; active = well fitted inhibition curve with a large enough effect, not every such curve was filed as active; inconclusive = small, poorly fitted or top-dose-only effect, or another doubt; inactive = no such curve, though single readings can be large or run the other way; also: potency is read from the fitted curve at half-maximal effect
Target sequence (P15428 whole entry, looked up): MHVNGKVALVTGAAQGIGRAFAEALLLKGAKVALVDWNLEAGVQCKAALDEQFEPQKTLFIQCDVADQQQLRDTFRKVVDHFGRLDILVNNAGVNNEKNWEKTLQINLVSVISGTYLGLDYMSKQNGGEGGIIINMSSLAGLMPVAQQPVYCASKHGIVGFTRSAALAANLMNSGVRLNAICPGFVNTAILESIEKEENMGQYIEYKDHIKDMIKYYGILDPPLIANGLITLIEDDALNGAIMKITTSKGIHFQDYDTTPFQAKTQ
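20 nM HPGD preincubated 15 min at room temperature with compound in 50 mM Tris-HCl pH 8, 0.01% Tween 20. Started with 1 mM NAD+ and 30 uM prostaglandin E2; NADH fluorescence (360/450 nm) read 5 times over 30-s intervals, last minus first.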
An asterisk follows results filed as active; ? = inconclusive; / = no result shown; ! = not active in a repeat; [ ] = dose if it differs, or a comment. Unless noted, calls follow the shape of the dose curve; as a rule, active = well fitted curve in the direction sought with a large enough effect; inconclusive = small, poorly fitted or top-dose-only effect, or another doubt; inactive = no such curve, though single readings can be large; an effect the other way counts as inactive or inconclusive. Unless noted, % is scaled to controls: 0 for no effect and ±100 for the full control effect.

SMILES | IMPase Li cell | IMPase inh | ALOX12 inhib | PNC assembly inh | 15-hLO-2 inh | HPGD block
CC(C)(C)C(=O)Nc1nc(=S)ss1 | 21%[38.3 µM] | 2 | -2% | 29 | -18% | 32µM*
Cc1nn(C)c(C(=O)NNC(=S)NCc2ccco2)c1Cl | 19% | -11 | 2% | 232 | / | 35µM*
O=C(c1ccccc1)c1ccc(O)cc1O | -9% | / | / | / | / | /
COC(=O)C(C(=O)OC)c1ccc(NC(=O)c2cccc(Cl)c2)cc1 | 2% | / | / | / | / | /
CCCCCCC(=O)N(O)C1CC(=O)N(c2ccc(C)cc2)C1=O (stereo not given) | 25%[38.3 µM] | -9 | -30% | -16 | ? | 7.9µM*
O=C(O)Cc1cn(-c2ccccc2)nc1-c1ccccc1 | 2% | / | / | / | / | /
O=C(c1cnn2c(C(F)F)cc(-c3ccccc3)nc12)N1CCOCC1 | -7% | 1 | -1% | 6 | / | ?
Cn1c(Sc2ccc(C(=O)O)cc2[N+](=O)[O-])nnc1-c1ccccc1 | 1% | / | / | / | / | /
COc1ccc(NC(=O)C2(c3ccc(NC(=O)c4ccc(OC)cc4)cc3)CCCC2)cc1 | / | -2 | 0% | 18 | / | /
CNC(=O)/C(C#N)=c1\s/c(=C/C(=O)OC)c(=O)n1-c1ccccc1 | -7%[38.3 µM] | 0 | 1% | 78 | -10% | -6%
CC(=O)NCCc1c[nH]c2ccc(O)cc12 | 14% | 10 | -2% | / | -12% | 11µM*!
Cc1nc2c(sc3nc4c(cc32)COC(C)(C)C4)c(=O)n1CC(=O)NCc1ccco1 | -14%[38.3 µM] | 10 | -8% | ? | 0% | ?
COc1ccc(/C=N/NC2=NCCCCC2)cc1 | 24%[38.3 µM] | 12 | 14% | 3 | -3% | 13µM*
Cc1ccccc1/C=C\C1=NCCN1 | / | 14 | -3% | / | -7% | /
COc1ccc2c(c1)C(=O)[C@@H](OC(=O)NCCOc1ccccc1)[C@H](c1ccc(OC)c(Br)c1)O2 | -1% | / | / | / | / | -11%
CCCc1nc2c(nnn2Cc2ccccc2Cl)c(=O)[nH]1 | 16% | / | / | / | / | /
O=C1OC(=O)[C@@H]2[C@@H]1[C@@H]1CC[C@H]2O1 | / | -5 | -3% | / | 3% | /
Cc1ccc(-c2csc(NC(=O)CSc3nc(C)cc(=O)[nH]3)n2)cc1 | 35%[38.3 µM] | -4 | -17% | -89* | -17% | 28µM*
N[C@@H](CSC1(c2ccc(Cl)cc2)c2ccccc2-c2ccccc21)C(=O)O | 7% | / | 4%[11.4 µM] | / | -4%[11.4 µM] | -6%
Nc1cc(Cl)ccc1Oc1ccc(Cl)cc1 | 3%[38.3 µM] | -2 | -5% | 3 | 6% | 22µM*
CCC(NC(=O)c1ccccc1O)c1ccccc1 (stereo not given) | 18%[38.3 µM] | 4 | -16% | -109* | 0% | ?
CCOC(=O)CSc1nc2cc3c(cc2cc1C#N)OCO3 | 0%[38.3 µM] | 7 | -9% | -127* | -3% | -12%
N=c1c2c(n(Cc3ccc(Cl)c(Cl)c3)c3c1CCC3)CCCC2 | / | 4 | 2% | 2 | 49% | /
Cc1ccc(S(=O)(=O)N2CCCOC2CNC(=O)C(=O)NCc2cccnc2)cc1 (stereo not given) | 3% | / | 0% | 103 | / | -2%
C=CCn1c(C)c(C(C)=O)c(SC)nc1=S | 4%[38.3 µM] | 1 | 0% | -84* | -12% | -11%
SMILES | IMPase Li cell | IMPase inh | ALOX12 inhib | PNC assembly inh | 15-hLO-2 inh | HPGD block
CC(C)CN1CCC2(CC1)CCN(S(=O)(=O)c1ccccc1)CC2 | 26% | / | -15% | / | 1% | -2%
CN1C(=O)/C(=C/c2ccccc2OCc2ccc(F)cc2)N(C)C1=S | 35% | 2 | -5% | -20 | / | -23%
CCOCC(=O)Nc1ccc2c(c1)OCCO2 | 5%[38.3 µM] | -5 | -1% | ? | -3% | 14µM*
N#Cc1cccc(CS(=O)(=O)c2nnnn2C2CCCCC2)c1 | 10% | / | / | / | / | -10%
Cn1c(/C(C#N)=C/c2ccccc2Br)nc2ccccc21 | / | 3 | / | / | / | /
Cc1cc(C)c(S(=O)(=O)NCCc2cc3ccc(C)cc3[nH]c2=O)c(C)c1 | / | 21 | / | / | / | /
COc1ccc(-n2nnnc2S(=O)(=O)Cc2ccc(C(=O)O)cc2)cc1 | -5%[38.3 µM] | 8 | 12% | 5 | 4%[2.29 µM] | ?
CCOC(=O)Cn1c(S(=O)(=O)Cc2ccccc2Cl)nc(-c2ccccc2)c1-c1ccccc1 | 14%[38.3 µM] | -11[1.84 µM] | -6% | -84* | 5%[11.4 µM] | -13%
C/C=C/c1ccc(OCCCCOc2ccccc2C(C)=O)c(OC)c1 | 11% | / | -1% | 29 | / | 14µM*
CC(=O)Oc1oc(-c2ccccc2)nc1/C=N/c1ccccn1 | 46%[38.3 µM] | 1 | 0% | 13 | ? | 22µM*
CC(=O)ON(C(C)=O)S(=O)(=O)c1ccc(Cl)cc1 | 0% | 1 | -4% | / | 10% | 2%
COc1ccc(C(=O)NC(=S)Nc2ccc(N3CCOCC3)c(Cl)c2)cc1[N+](=O)[O-] | -4% | / | ? | -100* | / | 8.9µM*
CC1(C)Cc2nc3sc4c(SCC(=O)NCc5ccco5)ncnc4c3cc2CO1 | ? | 12 | -6% | ? | -10% | 14µM*
CC(CN(C)C)NC(=O)c1ccc(Cc2nc3ccccc3[nH]2)cc1 (stereo not given) | / | / | 7% | / | / | -1%
CC(C)(C)OC(=O)N1CCC(C(=O)N2CCCCCC2)CC1 | -2% | ? | 1% | ? | / | 14µM*
CCOc1ccc(NC2=NCC(=O)N2Cc2cccs2)cc1 | -15%[38.3 µM] | 3 | 1% | -105* | -3% | -16%
CCCCCC1CC(CC(=O)O)C(=O)O1 (stereo not given) | 24%[38.3 µM] | 0 | 2% | -13 | 0% | -9%
OCc1cc2c(cn1)[nH]c1ccccc12 | -14% | / | / | / | / | /
O=S(=O)(NC1CCCC1)c1ccc(Br)s1 | 4%[38.3 µM] | -2 | -4% | 24 | -4% | 25µM*
S=C(NCc1ccccc1)NCc1ccc2c(c1)OCO2 | -2% | 6 | -7% | ? | / | 16µM*
S=c1[nH]nc(-c2ccc3ccccc3n2)n1-c1cc(Cl)cc(Cl)c1 | 10µM* | -20 | -1% | -17 | / | ?
O=C(O)CCC/C=C\C/C=C\C=C\[C@@H](O)C/C=C\CCCCCO | -1% | / | -2% | / | / | -2%
O=c1c2ccccc2sc2nc(C3CCCCC3)n(Cc3ccco3)c(=O)c12 | 35%[38.3 µM] | -1 | ? | 7 | ? | 16µM*
COC(=O)[C@@]1(Cc2ccc(OC)cc2)[C@H]2c3cc(C(=O)N(C)C)n(C)c3C[C@H]2CN1C(=O)c1ccccc1 | -2% | / | -1% | / | 10% | -10%
